esBAF inh – blocks esBAF chromatin remodeling in mouse ES cells; Bmi1-luciferase knock-in reporter, 24 h; 100% = twice the neutral-well signal; reporter increase, % at 12.5 µM; hit rate 2% among 350,000; AID 602393; in the data active means activation above about 40%; inconclusive means no clear call, values can overlap the other calls;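 further: 0% = median of the plate's neutral control wells and 100% = double that signal; a rise in the Bmi1 reporter signal indicates esBAF inhibition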
Wnt act – activators of Wnt/beta-catenin signaling; Wnt/beta-catenin reporter cell assay, activator, plate reader; activation, % at 9.35 µM; hit rate 1.2% among 300,000; in the data active means activation above about 30%, passing the limit was not always enough; inconclusive means no clear call, values can overlap the other calls;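 further: 0% = neutral control wells and 100% = positive control wells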
HSF-1 act – increases HSF-1 driven luciferase reporter signal | AID 504408 | NIH3T3-HGL HSF-1 luciferase reporter, MG132, 8 h; 100% = twice DMSO control signal | hit rate 1.7% among 300,000 | activation, % at 9 µM;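 active means mean replicate activation of at least 50% with a set share of replicates each reaching 50%; inconclusive means only one of those two conditions met; inactive means mean below 50% and too few replicates reaching it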;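 further: 0% = median of the neutral control wells and 100% = twice that signal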
HSF1 inhib – HSF1 inhibition; NIH3T3-HGL HSE-luciferase, MG132-induced, luminescence 8 h; stronger effect = lower value; activity change, negative = inhibition, % at 7.5 µM (by protocol); hit rate 0.77% among 300,000;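 active means more than half of replicate wells show activity change below -50%, luminescence cut by over half; inconclusive means some wells, but at most half, below -50%; inactive means no replicate well below -50%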;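 further: luciferase reports HSF-1 transcriptional activity via heat shock element; 0% = median of DMSO wells and -100% = zero luminescence signal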
MITF act – MITF TRPM1 promoter activation in melanoma cells. SK-MEL-5 TRPM1-promoter luciferase, 24 h; % of positive control, neutral wells = 0. activation, % at 12.5 µM. hit rate 0.75% among 300,000. AID 588334;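 active means mean activation of at least 80% with every replicate also reaching 80%; inconclusive means mean reaches 80% but some replicate falls short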;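 further: 0% = neutral control wells and 100% = parthenolide positive control wells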
* = called active by the depositor; ? = inconclusive; / = no result shown. This is a sample that favours compounds with a hit; in the whole collection about 3.8% have one here.

SMILES	esBAF inh	Wnt act	HSF-1 act	HSF1 inhib	MITF act
COC(=O)[C@H]1[C@H](CO)[C@H]2Cn3c(cccc3=O)[C@H]2N1C(=O)C1CCCCC1	-2	/	/	/	/
CC(C)(C)c1ccc(/C=C/C(=O)N2CCOCC2)cc1	/	-4	13	8	54
CN(C)CC(=O)Nc1ccc2c(c1)[C@H]1C[C@@H](CC(=O)NCc3ccccc3F)O[C@@H](CO)[C@H]1O2	-3	/	/	/	/
COc1ccc(S(=O)(=O)Nc2ccc3c(c2)C(=O)N([C@@H](C)CO)C[C@H](C)[C@@H](CN(C)C(=O)c2ccncc2)OCCCC[C@@H](C)O3)cc1	3	/	/	/	/
COc1ccc(S(=O)(=O)Nc2ccc3c(c2)CC(=O)N([C@H](C)CO)C[C@H](C)[C@@H](CN(C)C(=O)Nc2ccc4c(c2)OCO4)O3)cc1	3	/	/	/	/
C[C@@H]1CN([C@H](C)CO)C(=O)Cc2cc(NC(=O)CCC(F)(F)F)ccc2O[C@H]1CN(C)Cc1ccncc1	3	/	/	/	/
Cc1noc(C)c1S(=O)(=O)N(C)C[C@H]1Oc2ccc(NS(=O)(=O)c3cn(C)cn3)cc2CC(=O)N([C@@H](C)CO)C[C@@H]1C	-4	/	/	/	/
O=C(CN1CCOCC1)NCC[C@H]1CC[C@@H](NC(=O)Nc2ccccc2)[C@H](CO)O1	1	/	/	/	/
CCCCCCN(C(=O)CCl)c1ccccc1	-1	1	-71	-68*	/
COCCCn1cnc2c(c1=O)c1nc3ccccc3nc1n2-c1ccc(C)cc1	2	-1	8	3	14
C[C@@H]1CN([C@@H](C)CO)C(=O)c2cc(C3=CCCCC3)cnc2O[C@H]1CN(C)C(=O)C1CCOCC1	5	/	/	/	/
Cc1sc2ncnc(Nc3ccc(O)cc3)c2c1C	3	38*	16	5	4
Cc1[nH]n(-c2cccc(Cl)c2)c(=O)c1C=NCC(C)C	/	3	23	15	111*
COc1ccc2[nH]c(C)c(CCNc3ccc(C(F)(F)F)cc3[N+](=O)[O-])c2c1	/	1	61*	16	0
COc1ccccc1-c1ccc2n(c1=O)C[C@@H]1[C@@H](CO)[C@H](C(=O)N(C)C)[C@H]2N1C(=O)c1cccnc1	3	/	/	/	/
CC(=O)n1nc(-c2ccccc2)cc1-c1ccccc1	/	64*	29	25	53
COc1ccc(S(=O)(=O)Nc2cccc3c2O[C@@H](CN(C)S(=O)(=O)c2cccs2)[C@@H](C)CN([C@@H](C)CO)C3=O)cc1	5	/	/	/	/
O=C(O)Cn1c2c(c3ccccc31)CSc1ccc(Cl)cc1-2	2	-1	269*	192	-15
Cc1cc(NC(=O)/C=C/c2ccc(F)cc2)n(-c2nc3ccccc3[nH]2)n1	/	-2	46	7	31
CC(=Cc1ccccc1)C=C1SC(=S)N(CCCC(=O)Nc2ccc(C(=O)O)cc2)C1=O	9	11	/	/	/
Cc1cc(C)c2cc(CN(CC3CCCO3)S(=O)(=O)c3ccc4c(c3)OCCO4)c(=O)[nH]c2c1 (stereo not drawn)	10	/	62*	28	5
COc1ccc2[nH]c3c(=O)n(CCc4ccccc4)cnc3c2c1	/	37*	17	10	63
O=C(Nc1ccc2c(c1)oc1ccccc12)c1cccnc1	68*	/	29	-1	106*
C[C@@H]1CCCCO[C@@H](CN(C)CC2CCCCC2)[C@@H](C)CN([C@@H](C)CO)C(=O)c2cc(NS(=O)(=O)c3ccccc3)ccc2O1	2	/	/	/	/
COc1ccc(C(=O)Nc2nc(-c3cccs3)cs2)cc1	84*	/	14	24	45
SMILES	esBAF inh	Wnt act	HSF-1 act	HSF1 inhib	MITF act
O=C(COC(=O)CCc1nc2ccccc2c(=O)[nH]1)Nc1c(Cl)cccc1C(F)(F)F	/	-3	-77	-70*	6
N#C/C(=C\c1cccnc1)c1nc2c(s1)CCCC2	/	26	107*	71	62
CCC(=O)N/C(N)=N/c1nc(C)c2cc(OC)ccc2n1	55*	/	14	24	68
COc1ccc(C(=O)N2CCc3ccc(NC(=O)c4ccccn4)cc3C2)cc1F	52*	14	43	3	45
Cc1ccc(CSc2nnc(SCC(=O)N/N=C/c3c(C)nn(-c4ccccc4)c3C)s2)cc1	/	/	65*	56	18
O=C1CC(c2ccco2)CC(O)=C1C=Nc1cc(Cl)ccc1O (stereo not drawn)	11	-23	69*	45	-3
C(=CCSc1ccccn1)CSc1ccccn1	/	-1	/	/	/
Fc1ccc(/C=N/Nc2nc3ccccc3[nH]2)cc1F	/	7	95*	64	70
Cc1cc(C)c2[nH]c(=O)c(CN(CC3CCCO3)C(=S)NCc3ccco3)cc2c1 (stereo not drawn)	/	1	62*	36	-10
O=C(Cc1cccs1)N/N=C/C(Br)=C/c1ccccc1	51*	/	106*	85	107*
O=C(Nc1cccc2cccnc12)c1cccc([N+](=O)[O-])c1	29	0	12	14	/
CCOC(=O)c1c(C)[nH]c(C)c1C(=O)COC(=O)/C=C/c1cccc(Cl)c1	/	/	/	/	0
COc1cc(OC)c(NC(=O)CCNC(=O)Cn2cnc3ccccc3c2=O)cc1Cl	-9	/	51*	8	2
CC(=O)c1cccc(Nc2nc(N3CCOCC3)nc(N3CCOCC3)n2)c1	-3	0	1	-7	18
CN1CCN(C(c2ccccn2)c2cc(Cl)c3cccnc3c2O)CC1 (stereo not drawn)	5	58*	-19	-13	-17
CCN(c1ccccc1)S(=O)(=O)c1cnc[nH]1	-7	/	-76	-70*	1
CCOC(=O)c1c(Nc2ccc(OC)cc2)n[nH]c1C	/	34*	/	/	/
COc1cc(C(=O)NCCc2ccc(F)cc2)ccc1OCC(=O)N1CCOCC1	10	/	54*	26	7
O=C(Nc1ccc(N2CCN(C(=O)c3ccccc3)CC2)c(Cl)c1)c1ccco1	6	/	/	/	-4
Cc1ccc(S(=O)(=O)N/N=C\c2cn(-c3ccccc3)nc2-c2ccccc2)cc1	39	/	-11	-3	18
Cc1cc(Cl)ccc1OCC(=O)NC1CCCC1	32	1	35	14	16
CN(C(=O)c1cc(COc2c(F)cccc2F)on1)C1CCOC1 (stereo not drawn)	28	9	15	15	55
Nc1nc2n(c1C(=O)c1ccccc1)CCC2	-8	/	-76	-70*	-7
O=C(C[C@@H]1C[C@H]2c3cc(NC(=O)CC4CC4)ccc3O[C@H]2[C@@H](CO)O1)NCCN1CCCCC1	6	/	/	/	/
S=c1[nH]c(-c2ccccc2)cn1-c1ccccc1	31	18	42	31	34
COc1ccc(OCC(=O)Nc2ccc3c(c2)nc(CCN2CCCC2)n3C)cc1	0	-1	1	4	-22
CC(C)(C)c1cc(C(=O)Nc2ccccc2)ccn1	19	-3	17	-4	/
Cc1ccc(N(C)/N=C/c2ccc(Cl)cc2Cl)nn1	42*	2	21	5	99*
O=C(O)C[C@@H]1CC[C@H](NC(=O)Nc2cc(F)ccc2F)[C@H](CO)O1	-4	/	/	/	/

Compound activity: PubChem, Broad Institute
